Test results taken from PubChem BioAssay AID588342 (National Center for Advancing Translational Sciences (NCATS), 2011).
In all, about 360,000 compounds went through this assay and about 25,000 (6.9%) were called active. Not shown: some 9% with an inconclusive outcome. The entries come from a sample that favours actives as a whole. A number with no mark means an inactive call. Calls follow the shape of the dose curve; as a rule, active = well fitted inhibition curve with a large enough effect; inconclusive = small, poorly fitted or top-dose-only effect; inactive = flat fitted curve, though single readings scatter.

biological target: Luciferin 4-monooxygenase (Photinus pyralis) (UniProt P08659); test: qHTS profiling assay for firefly luciferase inhibitor/activator using purifed enzyme and Km concentrations of substrates (counterscreen for miR-21 project); conditions: purified FLuc, luminescence inhibition; series mostly up to 57.5 µM; activity change, negative = inhibition: at the top concentration; also: nearly all actives have a fitted effect of over 55% in size;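 as to activity change, negative = inhibition: plate controls were vehicle for no effect and reference inhibitor for full effect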
In short: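 Purified P. pyralis luciferase, 10 nM final, with Km-level 10 uM D-luciferin and 10 uM ATP in 50 mM Tris acetate pH 7.5, 10 mM Mg acetate, 0.01% Tween-20, 0.05% BSA; 6-point qHTS titration about 60 µM downward; luminescence read.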
Potency is read from the fitted curve at half-maximal effect.

Chain of Luciferin 4-monooxygenase (Photinus pyralis) (P08659 whole entry, looked up): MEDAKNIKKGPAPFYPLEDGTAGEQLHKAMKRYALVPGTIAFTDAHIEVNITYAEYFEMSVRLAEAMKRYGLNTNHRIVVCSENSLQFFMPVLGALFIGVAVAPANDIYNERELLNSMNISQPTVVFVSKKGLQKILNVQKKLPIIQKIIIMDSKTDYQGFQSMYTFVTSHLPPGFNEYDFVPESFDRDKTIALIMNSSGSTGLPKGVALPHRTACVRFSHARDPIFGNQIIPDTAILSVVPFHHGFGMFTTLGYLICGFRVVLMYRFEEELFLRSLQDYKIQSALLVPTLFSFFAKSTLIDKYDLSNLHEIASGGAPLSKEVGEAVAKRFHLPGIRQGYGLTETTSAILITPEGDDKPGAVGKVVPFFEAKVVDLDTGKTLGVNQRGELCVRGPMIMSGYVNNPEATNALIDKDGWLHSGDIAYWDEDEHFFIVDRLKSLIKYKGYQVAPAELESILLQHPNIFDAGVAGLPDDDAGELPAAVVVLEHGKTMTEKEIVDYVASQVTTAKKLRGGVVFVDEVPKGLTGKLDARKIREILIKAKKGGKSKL

| Structure (SMILES) | activity change, negative = inhibition | Potency |
| --- | --- | --- |
| COc1cc(C(=O)OCc2ccc([N+](=O)[O-])cc2)cc(OC)c1OC | 2.68% | – |
| CN(C(=O)CSc1nnc(C2CC2)n1C)C1CCCc2ccccc21 (centres undefined) | 1.86% | – |
| Cc1sc(NC(=O)c2ccc3ncsc3c2)c(C(N)=O)c1C | – | 1.07 µM (active) |
| COc1ccc2oc(=O)c(-c3cn4c(n3)sc3cc(OC)ccc34)cc2c1 | -17.1% | – |
| Cc1nc2sccn2c(=O)c1S(=O)(=O)NCCc1ccccc1 | 5.93% | – |
| COc1ccc(/C=C2/SC(=O)N(CCCCCC(=O)Nc3ccccc3C(=O)O)C2=S)cc1 | – | 16.9 µM (active) |
| Cn1c(C(=O)N2CCC(C(=O)N3CCN(c4ccccc4)CC3)CC2)cc2sccc21 | -7.63% | – |
| S=C(Nc1ccc(Br)cc1Cl)NC1CCN(Cc2ccccc2)CC1 | 0.728% | – |
| CCCN(CC1CC1)C(=S)NC(=O)c1ccccc1Br | -1.63% | – |
| CCn1c(CNC(=O)c2ccco2)nnc1SCC(=O)Nc1cccc(F)c1 | 4.49% | – |
| CCN(C(=O)COC(=O)Cc1c(F)cccc1Cl)c1c(N)n(Cc2ccccc2)c(=O)[nH]c1=O | -0.25% | – |
| Cc1ccc(C(=O)COC(=O)C(Cc2c[nH]c3ccccc23)NC(=O)c2ccc(Br)cc2)cc1 (centres undefined) | 0.131% | – |
| CCCN1C(=O)C(O)(CC(=O)c2ccc(CC)cc2)c2cc(Br)ccc21 (centres undefined) | -1.26% | – |
| Cc1cc(Br)ccc1SCC(=O)OCC(=O)NCc1ccc2c(c1)OCO2 | 2.23% | – |
| C=CC[n+]1c(-c2ccc(C)cc2)csc1NNC(=O)Nc1ccccc1 | – | 19 µM (active) |
| O=C(COc1ccc(S(=O)(=O)Nc2cccc(C(F)(F)F)c2)cc1)N1CCOCC1 | 3.06% | – |
| NC(=O)Cc1nc2scc(-c3ccc(Cl)cc3)c2c(=O)[nH]1 | 0.326% | – |
| CC(C)C(=O)Nc1ccc2oc(=O)ccc2c1 | -0.984% | – |
| CC1CCCCN1CC(=O)N1CCCc2c1c(=O)oc1ccc(OCc3ccccc3)cc21 (centres undefined) | -1.68% | – |
| CCc1cc2c(-c3ccccc3)cc(=O)oc2c2c1OCN(Cc1ccc(C)cc1)C2 | -2.21% | – |
| CCc1ccc(-c2nn(-c3ccccc3C)cc2C(=O)N2CCN(C3CCS(=O)(=O)C3)CC2)cc1 (centres undefined) | 2.23% | – |
| COc1ccc(-c2nc(CN3CCC(C(=O)NCCN(CC(C)C)CC(C)C)CC3)c(C)o2)cc1OC | -5.23% | – |
| CCN(CC)C(=O)CSc1nc2ccsc2c(=O)n1Cc1ccccc1Cl | -8.76% | – |
| O=C(Nc1ccncc1)c1cc2ccccc2o1 | – | 12 µM (active) |
| O=C1C=C(c2cccc(Cl)c2O)C[C@@H](c2ccc(F)cc2)C1 | 2.51% | – |

| Structure (SMILES) | activity change, negative = inhibition | Potency |
| --- | --- | --- |
| Cc1ccc(CN(C(=O)c2ccccc2[N+](=O)[O-])c2ccccn2)cc1 | 2.1% | – |
| CCCS(=O)(=O)c1c(Nc2ccccc2C)sc(C(=O)c2ccccc2)c1N | 1.11% | – |
| Cc1nn(CC(=O)N/N=C/c2ccc(F)cc2)c(C)c1[N+](=O)[O-] | -0.587% | – |
| Cc1cc(NC(=O)CCS(=O)(=O)c2ccc(F)cc2)no1 | 2.43% | – |
| COc1cc(/C=N/NC(=O)c2cccnc2)ccc1OC(=O)c1cccc(Br)c1 | 0.287% | – |
| C/C(CC(=O)Nc1cccc(F)c1)=N\NC(=O)C(=O)NC1CCCCC1 | -1.86% | – |
| CC1CCC(NS(=O)(=O)c2ccc3c(c2)CC(=O)N3)CC1 (centres undefined) | 2.55% | – |
| O=C(O)CCCCCCCCc1cn(CN2C(=O)c3ccccc3C2=O)nn1 | -0.842% | – |
| CCc1cc2c(cc3c(=O)n(CC(=O)NCCc4ccc(OC)c(OC)c4)ncn32)s1 | -4.14% | – |
| COc1cc(OC)c(N2CC(C(=O)Nc3cc(Cl)ccc3N3CCOCC3)CC2=O)cc1Cl (centres undefined) | -1.25% | – |
| N#Cc1ccc(C2=CC(=O)C[C@H](c3ccc(Cl)cc3)C2)cc1 | -16.3% | – |
| COc1ccc(OC)c(NC(=O)c2ccc3c(c2)CCN3S(C)(=O)=O)c1 | -2.22% | – |
| CC(C)c1ccc(Cn2c(COc3ccccc3)nc3ccccc32)cc1 | – | 19 µM (active) |
| COc1ccc(CNC(=O)CSc2n[nH]c(-c3ccc(F)cc3)n2)cc1 | -15.8% | – |
| CCC(=O)NC(=S)Nc1ccc(NC(=O)c2ccco2)c(Cl)c1 | -5.91% | – |
| Cc1cc[n+](-c2[nH]c(=O)sc2/C=N/NC(=O)c2ccccc2[O-])cc1C | 0.934% | – |
| COc1ccccc1Nc1ncnc2c1oc1ccccc12 | – | 13.5 µM (active) |
| COc1ccccc1-c1noc(CSc2nc(C)cc(=O)[nH]2)n1 | -15.8% | – |
| COc1cc(C#Cc2ccc3cc(CCCO)oc(=O)c3c2)cc(OC)c1 | – | 4.78 µM (active) |
| COc1ccc(S(=O)(=O)N2CCN(c3ccc(F)cc3)CC2)cc1-c1noc(C)n1 | – | inactive |
| CCc1cccc(NC(=O)CN(c2ccc(C)c(C)c2)S(=O)(=O)c2ccsc2C(=O)OC)c1 | -0.926% | – |
| Cc1[nH]c(=O)c(C(=O)/C=C/c2ccccc2)c2c1CCCC2 | 1.36% | – |
| Cn1nccc1NC(=O)CC(CC(=O)O)c1ccccc1 (centres undefined) | -0.627% | – |
| Nc1nnn(CC(=O)N/N=C/c2ccccc2)n1 | -1.5% | – |
| CCOC(=O)c1sc(/N=C/Nc2nc(C)c(C(=O)OCC)s2)nc1C | 4.82% | – |

| Structure (SMILES) | activity change, negative = inhibition | Potency |
| --- | --- | --- |
| Cc1[nH]n(-c2ccc([N+](=O)[O-])cc2)c(=O)c1C=NCCN1CCN(C(=O)c2ccccc2F)CC1 | -12% | – |
| O=C(Nc1cccc(-n2cnnn2)c1)c1cccnc1 | -1.84% | – |
| CC(Sc1ncnc2c1cnn2-c1ccccc1)C(=O)Nc1ccc(N2CCOCC2)cc1 (centres undefined) | -13.5% | – |
| COc1ccc(NC(=O)CSc2nc3ccccc3n2CC(=O)N2CCCCC2C)cc1 (centres undefined) | -2.28% | – |
| Nc1c(C(=O)OCC(=O)Nc2ccc(OC(F)F)cc2)[nH]c(=O)[nH]c1=O | -1.54% | – |
| CCc1nccn1S(=O)(=O)c1cc(Br)ccc1Br | -10.3% | – |
| Cn1ccnc1SCC(=O)Nc1ccc2c(c1)OCCO2 | – | 23.9 µM (active) |
| CC(C)(C)c1ccc(C(=O)NCCC(=O)NCc2ccco2)cc1 | -13.9% | – |
| Cn1nc(-c2ccccc2)c2cc([N+](=O)[O-])ccc21 | 5.68% | – |
| CN(C(=O)C1CCOC1)c1nnc(-c2cccnc2)s1 (centres undefined) | 3.31% | – |
| COc1ccc(-n2c(SCC(=O)Nc3ccc(Cl)c(C)c3)nc3n[nH]c(C)c3c2=N)cc1 | -0.344% | – |
| CCOC(=O)c1sc(NC(=O)CSc2n[nH]c(CC)n2)nc1C | -0.887% | – |
| COc1ccccc1CNc1nccn(-c2ccc(F)cc2)c1=O | -2.26% | – |
| COc1ccc(CCNS(=O)(=O)c2cc(-c3cc(C)no3)ccc2C)cc1OC | -2.49% | – |
| COC(=O)CNS(=O)(=O)c1ccc(Cc2ccc(S(=O)(=O)NCC(=O)OC)cc2)cc1 | – | 3.79 µM (active) |
| COC(=O)c1cc(NC(=O)c2cnc(SC)nc2-c2ccccc2)cc(C(=O)OC)c1 | 0.653% | – |
| Cn1c(CC(=O)Nc2ccccc2)nnc1SCC(=O)c1ccccc1 | 1.04% | – |
| Cc1nc2ccc(S(=O)(=O)N(CC(=O)Nc3ccc(F)cc3)Cc3ccccc3)cc2s1 | 2.12% | – |
| Cc1cc(C)c(C#N)c(SCC(=O)N(CC(C)C)C2CCS(=O)(=O)C2)n1 (centres undefined) | 0.183% | – |
| CC(C)c1cc(C(N)=O)c(NC(=O)c2cccc(COc3ccc(Br)cc3)c2)s1 | – | 19 µM (active) |
| Cc1cc(=O)oc2ccc(OCC(=O)O)cc12 | 5.63% | – |
| Cc1ccc(F)cc1NC(=O)CSCc1c(C)noc1C | 3.3% | – |
| CCC(=O)c1ccc(OCC(=O)N(CC)CC2COc3ccccc3O2)cc1 (centres undefined) | 11.9% | – |
| COCCNC(=S)N1CCC(NC(=O)C23CC4CC(CC(C4)C2)C3)CC1 | -0.263% | – |
| COCCNc1ncnc2c1c(-c1ccccc1)cn2-c1ccc(C)c(Cl)c1 | -12.8% | – |

| Structure (SMILES) | activity change, negative = inhibition | Potency |
| --- | --- | --- |
| CCOC(=O)c1ccc(NC(=S)N2CCCC2)cc1 | -8.94% | – |
| CC(C)(C)C(=O)c1cnc(Nc2ccccc2)s1 | – | 6.01 µM (active) |
| Cc1ccc(-c2cc(-c3coc4ccccc4c3=O)c3c(n2)-c2cc(Cl)ccc2OC3)cc1 | -1% | – |
| Cc1cc(/C=C2/C(=N)N3C(=NC2=O)SN=C3S(C)(=O)=O)c(C)n1-c1ccccc1 | – | 0.536 µM (active) |
| CCN(CC)c1ccc(NS(=O)(=O)c2cc(-c3cc(C)no3)ccc2C)c(C)c1 | -13.7% | – |
| C/C(=N\NC(=O)CC(C)C)c1c(C(F)(F)F)[nH]n(-c2nc3ccccc3s2)c1=O | – | 5.36 µM (active) |
| CC1CCCN(c2ccc(C(=O)NCCc3ccccc3)cn2)C1 (centres undefined) | – | 7.57 µM (active) |
| COc1cc(C(C)=O)ccc1OC(=O)CN1C(=O)c2ccccc2C1=O | -1.95% | – |
| O=C(NCCc1ccc(F)cc1)c1n[nH]c2ccccc12 | – | 16.9 µM (active) |
| S=C(Nc1cccc(Br)c1)N1CCn2cccc2C1c1cccnc1 (centres undefined) | 1.23% | – |
| CCc1nc2ccc(C(=O)N3CCN(c4cc(Cl)ccc4C)CC3)cc2nc1CC | -1.21% | – |
| CCOc1ccc(CNCCSc2nnnn2C)cc1 | 6.42% | – |
| N/C(=N\OC(=O)c1ccc([N+](=O)[O-])cc1)c1ccccn1 | – | 0.601 µM (active) |
| CCCCSc1nnc2c(n1)OC=Nc1ccccc1-2 | – | 23.9 µM (active) |
| O=C1c2ccccc2NC(c2ccc(-c3cccc(Cl)c3)o2)N1O (centres undefined) | – | 10.7 µM (active) |
| COc1ccc(CCNC(=O)c2ccc(-n3c(C)cc4c3CCCC4)cc2)cc1OC | -9.64% | – |
| CCn1c(Cc2ccc(OC)cc2)nnc1SCC(=O)Nc1ccc(N2CCOCC2)cc1 | – | 23.9 µM (active) |
| COC(=O)c1cc(NC(=O)CCS(=O)(=O)c2cc(Br)cc3c2N(C(=O)C2CC2)CC3)cc(C(=O)OC)c1 | -5.07% | – |
| O=C(N/N=C\c1cc2c(cc1Cl)OCO2)c1ccc(Br)s1 | 0.0212% | – |
| Cc1ccc(NC(=O)CN2C(=O)C(c3ccc(F)cc3)=NC23CCCCCC3)c(C)c1 | 4.17% | – |
| O=C(Cc1ccccc1)Nc1ccc(NC(=O)c2cccnc2)cc1 | -2.2% | – |
| CC(C)=C(NC(=O)c1ccccc1)C(=O)N/N=C(\C)c1ccccc1O | 4.12% | – |
| CSc1ncc(C(=O)Nc2ccc(C)cc2C)c(C)n1 | -0.488% | – |
| CCOC(=O)c1c(SCC(=O)Nc2cccc(C)c2C)nc(=O)[nH]c1C | 2.11% | – |
